# Several values for one entry are separate records, joined by “and”; a condition that tells them apart may be missing. Identical values can stand only once. About 83,000 compounds went through this panel and 20% of them were active in at least one assay; those are over-represented in the sample as a whole.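 Step 1: grow cells in 96-well plates. Step 2: add test compound at a single concentration. Step 3: incubate 48 h. Step 4: record percent growth.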 Values without a mark were called inactive. Activity calls are given as the source filed them. How the source made its calls: active means growth percent below 10; inactive means the rest.
# System: MDA-MB-468 breast
# Assay: NCI-60 one-dose screen, 48 h (100 = growth as untreated, 0 = no growth, -100 = all killed)
# Settings: 10 µM unless noted
row,SMILES,growth
1,c1ccc(Oc2c3ccccc3nc3ccccc23)cc1,-4.55% (active)
2,C#C[C@]1(O)CCC2C3CCc4cc(O)ccc4C3CC[C@@]21C (stereo not given in full),12.1%
3,CC1(C)CNC(=O)N1,98.2%
4,Oc1c(Cl)cc(Cl)cc1CNc1nccnn1,109%
5,NNC(=O)c1nc(N)n(-c2ccc(S(N)(=O)=O)cc2)n1,108%
6,CCc1c(C)c2cc3c(c(C)c2oc1=O)OCC(=O)N3,69.4%
7,CCOC(=O)C#Cc1c(C(=O)OCC)nnn1[C@@H]1O[C@H](COC)[C@@H](OC)[C@H]1OC,-20.5% (active)
8,CCCCOc1ccc(NC(=O)n2nc(NC(C)=O)c3cc(NC(C)=O)ccc32)cc1,111%
9,O=C(/C=C/c1ccccc1)n1c(-c2ccccc2)nc2ccccc21,98.2%
10,CC(CNc1nc(Nc2ccc(Cl)c(Cl)c2)nc(C(Cl)(Cl)Cl)n1)N(C)C (stereo not given),-43.3% (active)
11,COc1cccc2c1O/C(=C\c1ccc([N+](=O)[O-])s1)C2=O,14.5%
12,O=C(/C=C/Nc1ccc(S(=O)(=O)O)cc1)c1ccc(F)cc1,95.8%
13,COc1ccc(N(C)c2nc(Cl)nc3cnn(C)c23)cc1,26.9%
14,O=C(N/N=C/c1ccccc1)C(Oc1ccccc1)c1ccccc1 (stereo not given),80.2%
15,Cc1cc(O)c(=O)cc2c1C[C@H]1CC(C)(C)/C=C/C[C@]3(C)Oc4cc(=O)c(O)cc(C)c4C[C@H]3C[C@H](O)[C@@]1(C)O2,-16.7% (active) and -22.9% (active)
16,COc1ccc(C(Cc2ccccc2)NCCN2CCOCC2)cc1 (stereo not given),99.6%
17,CCOc1cc2ncc(C#N)c(Nc3ccc(OCc4cccc(F)c4)c(Cl)c3)c2cc1NC(=O)CCCCC1CCSS1 (stereo not given),70.4%
18,Cc1c(C(N)=O)sc2c1c(=O)n(Cc1ccccc1)c1nnc(S(C)(=O)=O)n21,57.1%
19,COc1ccc(-c2cc(-c3cc(OC)c(OC)c(OC)c3)c(C#N)c(=O)n2CCCCC(=O)NO)cc1,72.3%
20,COc1cc2nc(-c3ccc(C(F)(F)F)cc3)cc(OCCCN3CCCCC3)c2cc1OC,52.5%

row,SMILES,growth
1,CC(C)(C)c1ccc(O)c(-c2ccccc2)c1,140%
2,N#Cc1ccc(/C=C/c2cn(-c3ccccc3)nc2-c2cccc([N+](=O)[O-])c2)cc1,64.7%
3,Cc1cc(C)nc(NS(=O)(=O)c2ccc(Nc3ccc4c5c(n(CCCN(C)C)c(=O)c4c3)-c3ccccc3C5=O)cc2)n1,111%
4,Cc1nc2ccccc2c(/C=C/c2ccc(Br)cc2)c1C(=O)/C=C/c1ccccc1,-15.5% (active)
5,COc1ccccc1-n1c(SCc2cc(OC)c(OC)c(OC)c2)nc2ccc(Cl)cc2c1=O,21.5%
6,COc1ccc(C(=O)N2N=C(c3ccc(Br)cc3)CC2c2cn(-c3ccccc3)nc2-c2ccccc2)cc1 (stereo not given),69%
7,COc1cc(/C=C2\SC(=O)NC2=O)ccc1OCC(=O)Nc1ccc(C(=O)/C=C/c2cc3ccccc3nc2Cl)cc1,61.4%
8,O=c1cc(CSc2nnc(-c3ccccc3)n2-c2ccc(F)cc2)c2ccc3ccccc3c2o1,93.2%
9,COc1ccc2nc(-c3ccc(-c4noc(-c5ccc(Cl)cc5)n4)cc3)[nH]c2c1,37.5%
10,CCCN=C1NC(=O)/C(=C/c2nc(-c3ccc(OC)cc3)n3ccccc23)S1,101%
11,CN(C)c1ccc(NC(=O)c2ccc(/C=C/C(=O)c3ncc[nH]3)cc2)cc1,45.6%
12,O=C(/C=C/C=C/c1ccc2c(c1)OCO2)N/N=C\c1ccc(O)cc1O,-2.83% (active)
13,FC(F)(F)c1cccc(Oc2ccc(Nc3ncnc4ccc(OCCCN5CCOCC5)cc34)cc2Cl)c1,5.72% (active)
14,O=C(O)CC1CCCCC1c1ccccc1 (stereo not given),105%
15,Cn1ncc2c(Sc3ccc(Cl)cc3)ncnc21,92.2%
16,Fc1ccc(-c2cc3nc(C(Cl)Cl)nc(-c4ccco4)n3n2)cc1,-43.6% (active)
17,O=C1c2ccccc2C(=O)c2c1ccc(C(=O)O)c2[N+](=O)[O-],119%
18,COc1ccc(C(=O)c2cc(OC)c(OC)c(OC)c2)cc1/C=C/C(=O)c1ccc2c(c1)OCO2,9.38% (active)
19,FC(F)(F)c1ccc(/C=N/Nc2nnc3n2N=C(c2ccc(Cl)cc2)CS3)cc1,74.3%
20,CS(=O)(=O)Nc1cc(-c2ccc3ncnc(Nc4ccc(OCc5ccccn5)c(Cl)c4)c3c2)cnc1Cl,-55.4% (active)
